Experimental findings from PubChem BioAssay AID1745847 (National Center for Advancing Translational Sciences (NCATS), 2022) are described below.

Several values for one entry are separate records, joined by “and”; a condition that tells them apart may be missing. Identical values can stand only once. The campaign covered roughly 2,100 compounds. About 670 (32%) were called active. Another 50% or so got no clear call; they are omitted. Some of the results follow. Values without a mark were called inactive. Calls follow the shape of the dose curve; as a rule, active = well fitted inhibition curve with a large enough effect; inconclusive = small, poorly fitted or top-dose-only effect; inactive = no such curve, though single readings can be large or run the other way.
% is scaled to controls: 0 for no effect and ±100 for the full control effect; potency is read from the fitted curve at half-maximal effect.

This assay can be described thus: CMV-Luciferase Counterscreen for Inhibitors of ATXN expression. Also: nearly all actives have a fitted effect of over 55% in size. The note with it: HEK-293 CMV-luciferase reporter, luminescence, 24 h; series mostly up to 57.5 µM; activity change, negative = inhibition: at the top concentration.
Take `Cc1cnc(NC(=O)CCCc2nc3ccccc3s2)s1`: the “activity change, negative = inhibition” value is 91.3%.

As to `COc1cc(OC)cc(-c2cc3nc(C)c(CCC(=O)NCc4ccccc4)c(C)n3n2)c1`, the Potency is 11.2 µM (active).

As to `Oc1c(C(Nc2ccccn2)c2cccnc2)cc(Cl)c2cccnc12` (stereo not drawn), the Potency was 12.6 µM (active).

`CN1OC[C@@H]2CN[C@H](c3ccc(-c4cc5ccccc5o4)cc3)C[C@@H]21`: the Potency was 0.0794 µM (active).

In the case of `CC(C)CC(NC(=O)c1ccc(Cl)cc1)C(=O)OCC(=O)c1ccc2c(c1)NC(=O)CO2` (stereo not drawn), the Potency was 22.4 µM (active).

As for `CC(C)(C)c1ccc(NC(=O)N2CCCN(c3c(Cl)cncc3Cl)CC2)cc1`, the “activity change, negative = inhibition” value was -11.8%.

With `Cc1cc(Br)c(OCc2ccc(C(=O)N/N=C3\CC4CC=CC34)cc2)c(Br)c1` (stereo not drawn), the Potency is 28.2 µM (active).

Consider `CCn1c2ccccc2c2cc(C3C(C#N)=C(N)Oc4n[nH]c(COC)c43)ccc21` (stereo not drawn), for which the Potency is 2.82 µM (active).

As for `CCc1ccc(-n2cc(-c3ccc(F)cc3)[n+]3c2SCCC3)cc1`, the Potency is 17.8 µM (active).

`CCC(C)n1cnc2c(c1=O)c1nc3ccccc3nc1n2-c1ccc2c(c1)OCCO2` (stereo not drawn): the “activity change, negative = inhibition” value is 2.65%.

As to `COc1ccc(Nc2oc(COc3ccccc3OC)nc2C#N)cc1`, the Potency was 3.55 µM (active).

`CC1CCCCN1S(=O)(=O)c1ccc(C(=O)Nc2nnc(-c3ccncc3)o2)cc1` (stereo not drawn): the Potency is 8.91 µM (active).

In the case of `O=c1cnnc(N/N=C/c2ccccn2)[nH]1`, the Potency was 1.41 µM (active).

Consider `CCCCN1C(=O)/C(=C2/Sc3ccccc3N2C)S/C1=N\c1ncn[nH]1`, for which the “activity change, negative = inhibition” value was 5.62%.

Consider `O=C(Nc1ccccc1Cl)N1CCCN(c2nc(-c3ccccc3)ns2)CC1`, for which the Potency is 14.1 µM (active).

For `COc1ccc(OC)c(C(=O)/C=C/c2ccccc2C(F)(F)F)c1`, the activity change, negative = inhibition is -8.72% [at 11.4 µM].

For the compound `Cc1cc(C)nc(N/N=C2/CCCC/C2=C\c2ccccc2)n1`, the Potency is 3.16 µM (active).

As for `Oc1ccc(C[C@@H]2CNCCN2CCc2cc(C(F)(F)F)cc(C(F)(F)F)c2)cc1`, the activity change, negative = inhibition was -21.2% [at 11.4 µM].

As to `CCN(CC)CCn1nc2c3c(cccc3c1=O)-c1ccccc1-2`, the Potency was 8.91 µM (active).

Consider `Cn1cc(/C=C/c2cc[n+](C)cc2)c2cc(F)ccc21`, for which the Potency is 11.2 µM (active).

As to `CN(c1ccccc1)S(=O)(=O)c1ccc(C(=O)Nc2nnc(-c3ccc(F)cc3)o2)cc1`, the Potency was 10 µM (active).

For `Cc1ccc(NC(=O)COc2ccc(/C=C3/SC(=Nc4ccccc4)N(Cc4cccnc4)C3=O)cc2)cc1`, the “activity change, negative = inhibition” value is -6.8%.

Take `O=C(N/N=C/c1sc(N2CCOCC2)nc1-c1ccccc1)c1ccccc1O`: the Potency is 12.6 µM (active).

Turning to `Fc1ccc2[nH]c3c(N4CCSCC4)ncnc3c2c1`, the Potency was 3.16 µM (active).

With `CCn1c2ccccc2c2cc(NC(=O)COC(=O)c3cc(S(=O)(=O)N4CCCCC4)ccc3Cl)ccc21`, the activity change, negative = inhibition was 4.24% [at 11.4 µM].

Take `C[C@H]1O[C@@H](O[C@H]2[C@@H](O)C[C@H](O[C@H]3[C@@H](O)C[C@H](O[C@H]4CC[C@@]5(C)[C@H](CC[C@@H]6[C@@H]5C[C@@H](O)[C@]5(C)[C@@H](C7=CC(=O)OC7)CC[C@]65O)C4)O[C@@H]3C)O[C@@H]2C)C[C@H](O)[C@@H]1O`: the “activity change, negative = inhibition” value was -12%.

With `COc1ccc(-c2cc(C3CCN(c4ccc(C(C)=O)cc4[N+](=O)[O-])CC3)[nH]n2)cc1`, the Potency was 11.2 µM (active).

Turning to `COc1ccc(CN(C)C(=O)c2cccc(NC(=O)CC3SC(N4CCCCC4)=NC3=O)c2)c(OC)c1` (stereo not drawn), the Potency is 10 µM (active).

For the compound `Cc1cc(C)nc(NNS(=O)(=O)c2ccc(F)c(Cl)c2)n1`, the activity change, negative = inhibition is -15.9% [at 11.4 µM].

For `COc1cccc(/C=N/NC(=O)CNC(=O)C2COc3ccccc3O2)c1O` (stereo not drawn), the Potency is 7.94 µM (active).

In the case of `COc1cc(C)c(C(=O)CC(=O)c2c(C)cc(OC)cc2C)c(C)c1`, the activity change, negative = inhibition is -13.8% [at 11.4 µM].

In the case of `O=C(CCc1ccccc1)N/N=C/c1cc(Br)ccc1O`, the Potency is 0.891 µM (active).

For the compound `COc1ccc(/C=C2\SC(=S)N(CCCC(=O)NNC(=O)c3ccccc3O)C2=O)cc1`, the Potency was 3.98 µM (active).

For the compound `O=S(=O)(Cc1cc(NCc2ccccc2)nc(-c2ccccn2)n1)c1ccccc1`, the “activity change, negative = inhibition” value is -28.9%.

Turning to `C=CCc1cccc(/C=N/NC(=O)CCCNc2ccc(C)cc2)c1O`, the Potency was 15.8 µM (active).

Regarding `CNc1nc2c(N)ncnc2n1[C@H]1O[C@@H](CO)[C@H](O)[C@@H]1O`, the activity change, negative = inhibition is 119% [at 11.4 µM].

On to `C[n+]1c2cc(N)ccc2cc2ccc(N)cc21`, for which the Potency was 8.91 µM (active) and 3.55 µM (active).

Take `COc1cccc(CN(C)C(=O)CNC(=O)c2ccc(-c3ccccc3)cc2)c1OC`: the Potency is 5.01 µM (active).

Consider `CN(C)CCCNc1nc2cc(-c3cccc(Cl)c3)sc2c(=O)n1C`, for which the “activity change, negative = inhibition” value is -10.1%.

On to `Cc1ccc(S(=O)(=O)Nc2cccc3cccnc23)c([N+](=O)[O-])c1`, for which the “activity change, negative = inhibition” value was 80.5%.

As for `CCC1=C(CC2NCCc3ccccc32)CC2c3cc(OC)c(OC)cc3CCN2C1` (stereo not drawn), the Potency was 14.1 µM (active).

On to `CCN(CC)CCNC(=O)c1ccc(NC(=O)c2ccccc2-c2ccc(C(F)(F)F)cc2)cc1`, for which the “activity change, negative = inhibition” value is -16.1%.

In the case of `Cc1ccc(/C=C2\SC(=S)N(CCCC(=O)NC3CCCC3)C2=O)cc1`, the Potency is 2.51 µM (active).

With `O=S(=O)(c1ccc(Cl)cc1)N1CCN(Cc2ccc(O)c3ncccc23)CC1`, the Potency is 8.91 µM (active).

As to `O=C(N/N=C/c1ccccc1O)C1CC(=O)N(c2ccc(Cl)cc2)C1` (stereo not drawn), the Potency was 0.631 µM (active).

With `COc1ccc(-c2csc(NC(=O)C3CCN(c4ncnc5sc(C)c(C)c45)CC3)n2)cc1OC`, the Potency is 3.55 µM (active).

For the compound `CC1CCN(Cc2c(C(=O)N/N=C/c3ccccc3O)nnn2-c2nonc2N)CC1`, the Potency was 1.58 µM (active).

With `Cc1ccc(-c2nc3ccc(Cl)cn3c2CC(C)(C)C)cc1`, the activity change, negative = inhibition was -2.84% [at 11.4 µM].

`COc1ccc(OCc2cccc(C(=O)Nn3cc([N+](=O)[O-])cn3)c2)cc1`: the Potency is 0.398 µM (active).

As for `Cc1ccc(-c2cc(C(=O)N/N=C/c3ccccc3O)n[nH]2)o1`, the Potency was 15.8 µM (active).

For the compound `NC(=O)Cn1c(=O)n(CCc2ccccc2)c(=O)c2c3c(sc21)CCCC3`, the “activity change, negative = inhibition” value was 10.9%.

`CCOC(=O)c1cnc(-n2nc(C)cc2C)nc1NC1CCCC1`: the Potency is 1.78 µM (active).

Turning to `O=C(c1cccc(Cl)c1)c1nn(-c2ccccc2)c(=O)cc1C(F)(F)F`, the Potency was 25.1 µM (active).

Take `CCOc1ccc(-n2c(-c3ccccc3)c[n+]3c2CCCCC3)cc1`: the Potency is 3.55 µM (active).

Take `CC1(C)Cc2c(ccc3ccccc23)C2=C(C(=O)N3CCCC3)C(=O)C(=O)N21`: the “activity change, negative = inhibition” value was -5.36%.

For the compound `COc1ccc(/C(N)=N/OC(=O)N2CCOCC2)cc1`, the activity change, negative = inhibition was 20.7% [at 11.4 µM].

On to `Cc1ccnn1CC(=O)N/N=C/c1ccc([N+](=O)[O-])s1`, for which the Potency is 15.8 µM (active).

On to `Cc1cc(OCc2nc(N)nc(N)c2-c2ccc(Cl)c(Cl)c2)ccc1[N+](=O)[O-]`, for which the Potency is 0.316 µM (active).

For `CCc1ccc(-c2csc(NC(=O)C3CC(=O)N(c4ccc5c(c4)OCCO5)C3)n2)cc1` (stereo not drawn), the Potency is 10 µM (active).

On to `COc1cc2[nH]c(=O)n(CCCCCC(=O)N3CC=C(c4ccccc4)CC3)c(=O)c2cc1OC`, for which the Potency was 3.16 µM (active).

In the case of `N#C/C(=C\Nc1ccc2cn[nH]c2c1)c1nc(-c2ccc(Cl)cc2)cs1`, the activity change, negative = inhibition is 11% [at 11.4 µM].

For the compound `FC(F)(F)c1cc(-c2ccccn2)nc2cc(-c3ccccc3)nn12`, the “activity change, negative = inhibition” value was -0.328%.

Take `Cc1cccc(OCCSc2nc3ncnc(N)c3[nH]2)c1`: the “activity change, negative = inhibition” value is -5.15%.

Consider `Cc1onc(-c2c(Cl)cccc2Cl)c1C(=O)N/N=C(\N)COc1ccc(Cl)cc1`, for which the Potency was 3.55 µM (active).

For `Cc1ccc(/C=C2\SC(=S)N(CCCC(=O)Nc3cccnc3)C2=O)cc1`, the Potency was 3.98 µM (active).

For `COC(=O)C1=C(C)N(Cc2ccccc2)C(=NCCc2cccnc2)N[C@H]1c1ccc(Br)cc1`, the Potency is 28.2 µM (active).

With `O=C(/C=C/c1ccccc1)NC(=S)NNC(=O)c1cnccn1`, the Potency is 8.91 µM (active).

`COc1cc(/C=C/C(=O)c2ccc(C)c([N+](=O)[O-])c2)cc(OC)c1O`: the “activity change, negative = inhibition” value is -13.8%.

`CC1CCCN(c2ncnc3c2cnn3-c2ccc(Cl)cc2)C1` (stereo not drawn): the Potency was 22.4 µM (active).

As for `O=C1c2cccc3cc([N+](=O)[O-])cc(c23)C(=O)N1CCN1CCCC1`, the Potency is 0.794 µM (active).

For `O=C(CN1C(=O)c2ccccc2S1(=O)=O)Nc1ncc(Cl)cc1Cl`, the Potency was 3.16 µM (active).

For the compound `Oc1c(Cl)cc(Cl)cc1/C=N/Nc1ncc(Br)cn1`, the Potency is 2 µM (active).

For the compound `O=C(/C=C/c1ccc(Cl)cc1)Nc1ccc(CN2CCOCC2)cc1`, the Potency is 3.16 µM (active).

Turning to `O=C(Nc1nnc(C2CC2)o1)c1ccc(S(=O)(=O)N2CCCc3ccccc32)cc1`, the Potency was 7.08 µM (active).

As to `Cc1csc(NC(=O)COCC(=O)O)c1-c1nc2ccccc2s1`, the “activity change, negative = inhibition” value was -1.27%.

For the compound `COc1cccc(/C=N/NC(=O)c2cc(-c3ccccn3)nc3ccccc23)c1O`, the Potency is 2.82 µM (active).

`CCCNC(=O)c1ccc2c(=O)c(O)c(-c3cccc(Br)c3)[nH]c2c1`: the Potency is 20 µM (active).

Regarding `Nc1ccc2c(c1)OC1(CCCC1)O2`, the activity change, negative = inhibition is -27.3% [at 11.4 µM].

As for `Cc1cccc(/C=C/C(=O)c2ccc([N+](=O)[O-])o2)c1`, the Potency is 3.55 µM (active).

`O=C(NCc1ccccc1C(F)(F)F)c1cccc2c1C(=O)c1ccc(N3CCC(N4CCCCC4)CC3)cc1S2(=O)=O`: the activity change, negative = inhibition is 34.1% [at 11.4 µM].

`Cc1cc(N/N=C/c2ccccc2[N+](=O)[O-])nc(-n2nc(C)cc2C)n1`: the Potency was 7.08 µM (active).

For `Cc1ccc(C(=O)NNC(=O)CCCN2C(=O)/C(=C/c3ccccc3Cl)SC2=S)cc1`, the Potency was 11.2 µM (active).

As to `COc1ccc(N(C)S(=O)(=O)c2ccc(Cl)c(C(=O)NCCc3ccc(Cl)cc3)c2)cc1`, the Potency was 14.1 µM (active).

`O=c1[nH]c(=O)n(C2C[C@H](O)[C@@H](CO)O2)cc1C(F)(F)F` (stereo partly drawn): the Potency was 2.82 µM (active).

As for `CCc1ccc(-c2nc(CS(=O)CC(=O)NCc3ccco3)c(C)o2)cc1` (stereo not drawn), the Potency is 0.501 µM (active).

For `Cc1noc(C)c1CSCC(=O)Nc1nc(-c2ccc(F)c(F)c2)cs1`, the Potency was 25.1 µM (active).

As to `Cc1ccc2c(Cl)cc(Cl)c(O)c2n1`, the Potency is 8.91 µM (active).

For `COc1cccc(C=NNC(=O)c2ccncc2)c1O`, the Potency was 15.8 µM (active).
